Inconclusive results are not listed. Values without a mark were called inactive. Calls of active or inactive are those of the source. Calls follow the shape of the dose curve; as a rule, active = well fitted curve in the direction sought with a large enough effect; inconclusive = small, poorly fitted or top-dose-only effect, or another doubt; inactive = no such curve, though single readings can be large; an effect the other way counts as inactive or inconclusive.

Assay [1] is described as follows: qHTS for Inhibitors of the Aldehyde Dehydrogenase Family (ALDH1A2, ALDH1A3, ALDH2, ALDH3A1) (AID 2061307). Also: nearly all actives have a fitted effect of over 50% in size. As to Potency: test system not described further here; potency is read from the fitted curve at half-maximal effect. As to activity change, negative = inhibition: % is scaled to controls: 0 for no effect and ±100 for the full control effect. A general note: In qHTS, concentration-response curves come from the screen itself.
Assay [2] has as its target Aldehyde dehydrogenase, mitochondrial (Homo sapiens) (UniProt P05091). Put plainly: qHTS for Inhibitors of the Aldehyde Dehydrogenase Family (ALDH2) Primary screen (AID 2061308).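 Also: plate controls were vehicle for no effect and reference inhibitor for full effect; nearly all actives have a fitted effect of over 55% in size.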
In assay [3] the target is Retinaldehyde dehydrogenase 3 (Homo sapiens) (UniProt P47895). Kind of assay: qHTS for Inhibitors of the Aldehyde Dehydrogenase Family (ALDH1A3) Confirmatory screens (AID 2061311). Also: nearly all actives have a fitted effect of over 60% in size. Also: potency is read from the fitted curve at half-maximal effect. As to activity change, negative = inhibition: % is scaled to controls: 0 for no effect and ±100 for the full control effect.
For assay [4], the target named is Retinal dehydrogenase 2 (Homo sapiens) (UniProt O94788). Put plainly: qHTS for Inhibitors of the Aldehyde Dehydrogenase Family (ALDH1A2) Confirmation screens (AID 2061314). Also: nearly all actives have a fitted effect of over 65% in size. Also: potency is read from the fitted curve at half-maximal effect.
For assay [5], the target named is Retinaldehyde dehydrogenase 3 (Homo sapiens) (UniProt P47895). Put plainly: qHTS for Inhibitors of the Aldehyde Dehydrogenase Family (ALDH1A3) Primary screen (AID 2061315).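 Also: plate controls were DMSO vehicle for no effect and reference inhibitor for full effect.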
Assay [6] concerns the target Aldehyde dehydrogenase 1A1 (Homo sapiens) (UniProt P00352). Put plainly: qHTS for Inhibitors of the Aldehyde Dehydrogenase Family (ALDH1A1) Confirmatory screens (AID 2061316). Also: nearly all actives have a fitted effect of over 65% in size. Also: potency is read from the fitted curve at half-maximal effect. As to activity change, negative = inhibition: % is scaled to controls: 0 for no effect and ±100 for the full control effect.

With `CC(=O)NC(C)c1cc(F)c2cccnc2c1O` (stereo not given), the Potency in assay [1] is 2.52 µM (active); in assay [3], 11.3 µM (active); in assay [4], 10.1 µM (active). In addition, the Potency result in assay [2] and in assay [5] was “inactive” throughout.

On to `COc1ccccc1-c1nc(-c2ccc(C(=O)O)cc2)no1`, for which the Potency in assay [1] is 2.14 µM (active); in assay [3], 1.13 µM (active). In addition, the Potency result in assay [2], in assay [4] and in assay [6] was “inactive” throughout.

As for `COc1ccc(C2Nc3ccccc3C(=O)N2Cc2cccc3ccccc23)cc1COc1ccc(NC(C)=O)cc1` (stereo not given), the Potency in assay [1] was 3.55 µM (active); in assay [3], 12.6 µM (active); in assay [4], 22.5 µM (active); in assay [6], 4 µM (active). In addition, the Potency entry in assay [2] and in assay [5] was “inactive” throughout.

As to `COc1ccc(-n2c(C)c(C(C)=O)c3cc(O)ccc32)cc1`, the Potency result in assay [1], in assay [2], in assay [3], in assay [4], in assay [5] and in assay [6] was “inactive” throughout.

Regarding `N#Cc1nc(Nc2cccc([N+](=O)[O-])c2)nc(NC2CCCC2)n1`, the figures for the Potency in assay [1], in assay [3] and in assay [4] were 5.62 µM (active), 22.4 µM (active) and 6.34 µM (active), respectively. In addition, the Potency entry in assay [2] and in assay [5] was “inactive” throughout.

Turning to `CN(C)[S+](=O)([O-])c1ccc(-c2cncc(NC(=O)c3cccs3)c2)cc1`, the Potency is 2 µM (active) in assay [1], 0.562 µM (active) in assay [3] and 6.31 µM (active) in assay [4]. For the same compound, the Potency entry in assay [2], in assay [5] and in assay [6] was “inactive” in each case.

Consider `Cc1ccsc1CN(C)c1ncnc2ccc(-c3ccoc3)cc12`, for which the Potency entry in assay [1], in assay [2] and in assay [5] was “inactive” each time. Moreover, the Potency is 22.5 µM (active) in assay [3] and 11.3 µM (active) in assay [4].

Consider `Cc1ccc(OCCn2c(CCNC(=O)c3cccc(C(F)(F)F)c3)nc3ccccc32)cc1`, for which the Potency result in assay [1], in assay [2], in assay [3], in assay [4], in assay [5] and in assay [6] was “inactive” throughout.

Regarding `Cc1ccc(CNc2ncnc3ccc(-c4ccoc4)cc23)o1`, the Potency result in assay [1], in assay [2], in assay [3] and in assay [5] was “inactive” each time. Moreover, the Potency in assay [4] was 20.1 µM (active).

For `CN(CC(=O)Nc1cccc(N2CCOCC2)c1)Cc1c(O)ccc2ccccc12`, the Potency in assay [1] was 5.65 µM (active); in assay [3], 12.7 µM (active); in assay [4] it was 11.3 µM (active); in assay [6] it was 4 µM (active). Besides, the Potency entry in assay [2] and in assay [5] was “inactive” each time.

On to `Cc1ccc(-c2cc(C(=O)Nc3ccc(-c4noc(=O)[nH]4)cc3)c3ccccc3n2)cc1C`, for which the figures for the Potency in assay [1] and in assay [3] were 7.08 µM (active) and 11.2 µM (active), respectively. The Potency result in assay [2], in assay [4], in assay [5] and in assay [6] was “inactive” throughout.

Turning to `O=C1N/C(=C\c2ccco2)C(=O)N1Cc1ccccc1`, the Potency in assay [1] was 0.798 µM (active); in assay [3], 11.3 µM (active); in assay [4], 12.7 µM (active); in assay [6], 3.57 µM (active). Further, the Potency result in assay [2] and in assay [5] was “inactive” each time.

For `COc1ccc(C2Nc3cccc(OC)c3C(=O)N2Cc2ccccc2)cc1COc1ccc(NC(C)=O)cc1` (stereo not given), the Potency in assay [1] is 1.13 µM (active); in assay [3], 12.7 µM (active); in assay [4], 10.1 µM (active); in assay [6] it was 11.3 µM (active). Besides, the Potency result in assay [2] and in assay [5] was “inactive” in each case.

Take `O=S(=O)(NN1CCOCC1)c1ccc(Br)cc1`: the Potency is 22.5 µM (active) in assay [1], 11.3 µM (active) in assay [4] and 3.57 µM (active) in assay [6]. Also, the Potency result in assay [2], in assay [3] and in assay [5] was “inactive” throughout.

Regarding `c1ccc(-n2cc(-c3nnc4n3CCCCC4)cn2)cc1`, the Potency entry in assay [1], in assay [2], in assay [5] and in assay [6] was “inactive” throughout. In addition, the Potency was 14.2 µM (active) in assay [3] and 12.7 µM (active) in assay [4].

For the compound `O=C(CSc1nc2ccccc2n1CCc1ccccc1)c1ccc(O)c(O)c1`, the Potency was 12.7 µM (active) in assay [1], 11.3 µM (active) in assay [3] and 7.98 µM (active) in assay [6]. Besides, the Potency result in assay [2], in assay [4] and in assay [5] was “inactive” each time.

On to `O=C1Nc2c(Cl)cccc2/C1=C\c1cc(Cl)c(O)c(Cl)c1`, for which the Potency in assay [1] is 1.79 µM (active); in assay [4], 25.2 µM (active); in assay [6], 7.12 µM (active). The Potency result in assay [2], in assay [3] and in assay [5] was “inactive” throughout.

As to `COc1ccc(C2Nc3ccccc3C(=O)N2Cc2ccccc2C)cc1COc1ccc(NC(C)=O)cc1` (stereo not given), the Potency in assay [1] was 1.79 µM (active); in assay [3], 17.9 µM (active); in assay [4], 17.9 µM (active); in assay [6], 25.2 µM (active). The Potency entry in assay [2] and in assay [5] was “inactive” throughout.

For the compound `CN(C)c1cccc(-c2cnc(N3CCC(C(N)=O)CC3)s2)c1`, the Potency was 8.96 µM (active) in assay [1], 15.9 µM (active) in assay [3] and 10.1 µM (active) in assay [6]. Moreover, the Potency entry in assay [2] and in assay [4] was “inactive” each time.

In the case of `Cc1occc1-c1ccc2ncnc(NCCc3cnc[nH]3)c2c1`, the Potency entry in assay [1], in assay [2] and in assay [5] was “inactive” throughout. For the same compound, the figures for the Potency in assay [3] and in assay [4] were 3.57 µM (active) and 28.3 µM (active), respectively.

Regarding `CCOC(=O)c1ccc2c(c1)c(C(C)=O)c(C)n2-c1ccc(OC)cc1`, the Potency entry in assay [1], in assay [2], in assay [3], in assay [4], in assay [5] and in assay [6] was “inactive” each time.

`Cc1ccccc1Nc1nc(C#N)nc(NC2CCCC2)n1`: the Potency in assay [1] is 10.1 µM (active); in assay [4] it was 12.7 µM (active). Moreover, the Potency entry in assay [2] and in assay [5] was “inactive” each time. Besides, in assay [3], the activity change, negative = inhibition is -21.8% [at 0.0073 µM].

Take `CC(=O)Nc1ccc(OCc2cccc(C3Nc4ccccc4C(=O)N3Cc3ccco3)c2)cc1` (stereo not given): the Potency is 10.1 µM (active) in assay [1], 12.7 µM (active) in assay [3], 14.2 µM (active) in assay [4] and 5.65 µM (active) in assay [6]. Besides, the Potency entry in assay [2] and in assay [5] was “inactive” each time.

As for `Oc1ccc(COC2CCN(Cc3ccccc3)C2)c2cccnc12` (stereo not given), the Potency entry in assay [1], in assay [2], in assay [4] and in assay [5] was “inactive” in each case. In assay [3], the Potency was 12.7 µM (active).

In the case of `CC(=O)Nc1ccc(-c2c(NC(C)=O)sc3c2CCNC3)cn1`, the Potency result in assay [1], in assay [2], in assay [3] and in assay [5] was “inactive” each time. Besides, the Potency in assay [4] was 11.3 µM (active); in assay [6] it was 17.9 µM (active).

With `CC(=O)N1CCN(c2ccc(NCc3cccs3)cc2)CC1`, the Potency in assay [1] is 3.18 µM (active); in assay [3] it was 7.98 µM (active); in assay [4] it was 5.65 µM (active); in assay [6], 10.1 µM (active). For the same compound, the Potency entry in assay [2] is “inactive”.

As for `COc1cccc(C2=Nn3c(nnc3-c3ccccc3C)SC2)c1`, the Potency in assay [1] is 2.51 µM (active); in assay [3] it was 22.4 µM (active); in assay [4], 17.8 µM (active); in assay [6] it was 10.1 µM (active). The Potency result in assay [2] and in assay [5] was “inactive” in each case.

Take `O=C(Nc1cccc2nn(-c3ccc(F)cc3)cc12)c1ccccn1`: the Potency entry in assay [1], in assay [2], in assay [3], in assay [4] and in assay [5] was “inactive” throughout. Further, the Potency in assay [6] is 28.3 µM (active).

For the compound `Cc1ccc(S(=O)(=O)Nc2cnccc2C(=O)Nc2nc(-c3ccc4c(c3)CCCC4)cs2)cc1`, the Potency in assay [1] was 22.5 µM (active); in assay [4], 8.96 µM (active); in assay [6], 11.3 µM (active). The Potency entry in assay [2], in assay [3] and in assay [5] was “inactive” throughout.

`C=C1CN(Cc2ccc(C(=O)Nc3ccccc3N)cc2)C(=O)c2ccccc21`: the Potency in assay [1] is 15.8 µM (active). Further, the Potency entry in assay [2], in assay [3], in assay [4] and in assay [5] was “inactive” each time.

Consider `Cc1c(C(=O)OCC2CCCCO2)[nH]c2c1C(=O)CC(c1ccco1)C2` (stereo not given), for which the Potency entry in assay [1], in assay [2] and in assay [5] was “inactive” throughout. Besides, the Potency is 14.1 µM (active) in assay [3], 7.12 µM (active) in assay [4] and 1.42 µM (active) in assay [6].

In the case of `NC(=O)C1CCN(c2ncc(-c3ccc(Br)cc3)s2)CC1`, the Potency was 5.65 µM (active) in assay [1], 22.4 µM (active) in assay [3] and 11.3 µM (active) in assay [6]. Also, the Potency entry in assay [2], in assay [4] and in assay [5] was “inactive” throughout.

In the case of `COC(=O)c1ccc(O)c2ncc(N3CC[C@H](N)C3)cc12`, the Potency result in assay [1], in assay [2], in assay [4] and in assay [5] was “inactive” in each case. Moreover, the Potency in assay [3] was 12.7 µM (active); in assay [6], 11.3 µM (active).

Consider `Cc1cc(C)nc(NC(=S)N2CCN(c3cc4ccccc4cn3)CC2)c1`, for which the Potency result in assay [1] and in assay [2] was “inactive” throughout. Also, the results for the Potency in assay [3], in assay [4] and in assay [6] were 6.34 µM (active), 15.9 µM (active) and 5.04 µM (active), respectively.

`O=C(O)c1cccc(-n2cccc2/C=C2/C(=O)N(Cc3ccc(F)cc3)C(=O)N2Cc2ccc(F)cc2)c1`: the Potency in assay [1] was 14.2 µM (active). The Potency result in assay [2], in assay [3], in assay [4], in assay [5] and in assay [6] was “inactive” throughout.

In the case of `COc1ccc(-c2c(NC(C)=O)sc3c2CCNC3)cc1`, the Potency entry in assay [1], in assay [2], in assay [3] and in assay [5] was “inactive” in each case. Also, the Potency was 20.1 µM (active) in assay [4] and 11.3 µM (active) in assay [6].

Consider `O=C(Nc1ccc(N2CCOCC2)nc1)c1cccs1`, for which the Potency in assay [1] is 25.1 µM (active); in assay [3], 22.5 µM (active); in assay [4] it was 22.5 µM (active); in assay [6] it was 12.7 µM (active). Also, the Potency result in assay [2] and in assay [5] was “inactive” in each case.
